Experimental data from PubChem BioAssay (EPA / NIEHS).
Results filed as inconclusive are left out. Calls of active or inactive are those of the source. How the source made its calls, unless noted: active means hit-call score of the fitted dose curve at least 0.9, where 1 is the maximum; inactive means score below 0.9.

Columns and labels:
[1] = molecular target: Nucleoli Translocation, AR (gene 367) (UniProt P10275); assay: UPITT_HCI_U2OS_AR_TIF2_Nucleoli_Antagonist: University of Pittsburgh U2OS Androgen Receptor-Transcriptional Intermediary Factor 2 (AR-TIF2) Antagonism High Content Imaging Assay for Nucleoli Translocation (AID 2283997; active means hit-call score of the fitted dose curve at least 0.9, where 1 is the maximum)
In short: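 U2OS cells co-expressing red-fluorescent-tagged human AR and green-fluorescent-tagged TIF2, imaged by high-content microscopy for nucleolar red fluorescence. Antagonist mode against DHT; primary screen at 20 uM final (0.2% DMSO).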

[2] = molecular target: Ratio of Nucleoli Translocation and Cytoplasm, AR (gene 367) (UniProt P10275); assay: UPITT_HCI_U2OS_AR_TIF2_Nucleoli_Cytoplasm_Ratio_Antagonist: University of Pittsburgh U2OS Androgen Receptor-Transcriptional Intermediary Factor 2 (AR-TIF2) Antagonism High Content Imaging Assay for Ratio of Nucleoli Translocation and Cytoplasm (AID 2283999; active means hit-call score of the fitted dose curve at least 0.9, where 1 is the maximum;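 further: antagonists lower the DHT-driven ratio of nucleolar to cytoplasmic red signal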)
In short: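 U2OS cells co-expressing RFP-tagged human AR and GFP-tagged TIF2, antagonist mode with DHT as baseline. Nucleolar-to-cytoplasmic red fluorescence ratio imaged by high-content microscopy; final compound 20 uM (0.2% DMSO) primary, 0.195–50 uM (0.5% DMSO) concentration-response.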

[3] = molecular target: Ratio of Nucleoli Translocation and Cytoplasm, AR (gene 367) (UniProt P10275); assay: UPITT_HCI_U2OS_AR_TIF2_Nucleoli_Cytoplasm_Ratio_Agonist: University of Pittsburgh U2OS Androgen Receptor-Transcriptional Intermediary Factor 2 (AR-TIF2) Agonism High Content Imaging Assay for Ratio of Nucleoli Translocation and Cytoplasm (AID 2284000; active means hit-call score of the fitted dose curve at least 0.9, where 1 is the maximum;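 further: hits raise the red nucleolar to cytoplasm ratio above vehicle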)
In short: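 U2OS cells expressing RFP-tagged human AR and GFP-tagged TIF2; high-content imaging ratio of nucleolar to cytoplasmic red fluorescence, fitted as gain of signal vs DMSO. Single point at 20 uM final (0.2% DMSO); concentration-response 0.195-50 uM final (0.5% DMSO).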

[4] = molecular target: Nucleoli Translocation, AR (gene 367) (UniProt P10275); assay: UPITT_HCI_U2OS_AR_TIF2_Nucleoli_Agonist: University of Pittsburgh U2OS Androgen Receptor-Transcriptional Intermediary Factor 2 (AR-TIF2) Agonism High Content Imaging Assay for Nucleoli Translocation (AID 2283998; active means hit-call score of the fitted dose curve at least 0.9, where 1 is the maximum)
In short: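 U2OS cells expressing RFP-tagged human AR and GFP-tagged TIF2; red fluorescence in nucleoli quantified by high-content imaging. Primary screen at 20 uM final (0.2% DMSO); concentration-response 0.195–50 uM (0.5% DMSO), fitted upward versus DMSO.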

[5] = CCTE_Harrill_HTTr_Viability_MCF7: CCTE's 6-hour Cell Viability Assessment for the High-Throughput Transcriptomics (HTTr) Platform, in MCF-7 cells cultured in DMEM + 10% fetal bovine serum, Harrill Lab (AID 2284010)
In short: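 MCF-7 cells in DMEM + 10% FBS, 384-well, exposed 6 h to an eight-point dilution series. Membrane integrity scored by high-content imaging of propidium iodide exclusion; bidirectional fit versus DMSO.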

[6] = CCTE_Harrill_HTTr_Apoptosis_MCF7: CCTE's 6-hour Apoptosis Assessment for the High-Throughput Transcriptomics (HTTr) Platform, in MCF-7 cells cultured in DMEM + 10% fetal bovine serum, Harrill Lab (AID 2284011)
In short: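 MCF-7 cells in DMEM + 10% FBS exposed 6 h to chemicals over an eight-point dilution series. Caspase-3/7 activation imaged by high-content CellEvent Green staining; fitted bidirectionally versus DMSO.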

[7] = CCTE_Shafer_MEA_acute_firing_rate_mean: CCTE's Neural Acute Assay for Mean Firing Rate, Shafer Lab (AID 2284009);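 further: analyzed for loss of signal so actives lower firing rate relative to DMSO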
In short: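 Rat primary cortical neurons on 48-well MEA plates, dosed at 0.03-40 uM on DIV 13 or 15; 40 min spontaneous activity recorded at 37 C before and after compound. Spike rate per electrode averaged per well, expressed as percent change from baseline.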

[8] = CCTE_Harrill_HTTr_CellCount_MCF7: CCTE's Cell Proliferation Assessment for the High-Throughput Transcriptomics (HTTr) Platform, Harrill Lab (AID 2284012; active means hit-call score of the fitted dose curve at least 0.9, where 1 is the maximum;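 further: cells exposed to compound for six hours; intended direction is loss of nuclei count meaning fewer cells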)
In short: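 MCF7 cells exposed 6 hours to an eight-point dilution series; Hoechst-stained nuclei counted by high-content imaging. Bidirectional curve fitting against DMSO baseline.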

[9] = CCTE_Shafer_MEA_acute_burst_number: CCTE's Neural Acute Assay for Single-Electrode Bursts, Shafer Lab (AID 2284013)
In short: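 Primary rat cortical neurons on 16-electrode MEA wells, treated on DIV 13 or 15 with compound at 0.03-40 uM. Single-electrode burst count from 40-min recordings at 37 C before and after exposure; percent change from baseline per well, DMSO negative control.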

[10] = CCTE_Shafer_MEA_acute_burst_duration_mean: CCTE's Neural Acute Assay for Mean Burst Duration, Shafer Lab (AID 2284014);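 further: hits are decreases in mean burst duration relative to DMSO controls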
In short: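 Rat primary cortical neurons on 48-well MEA, treated at DIV 13 or 15 with 0.03-40 uM in at least 3 wells. Value is percent change in mean burst duration, comparing 40 min recordings at 37 C before and during exposure.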

[11] = CCTE_Shafer_MEA_acute_per_burst_spike_number_mean: CCTE's Neural Acute Assay for Average Number of Spikes Per Burst, Shafer Lab (AID 2284015);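 further: hits are decreases in mean spikes per burst versus baseline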
In short: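 We recorded spontaneous network firing of rat cortical neurons for 40 min before and 40 min during exposure to compound at 0.03-40 uM, at 37 C. Spikes were detected adaptively at 8x rms noise, and the change in average spikes per burst was fitted against DMSO.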

[12] = CCTE_Shafer_MEA_acute_interburst_interval_mean: CCTE's Neural Acute Assay for Mean Interburst Interval, Shafer Lab (AID 2284016);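 further: percent change of mean interburst interval versus each well's own pre-dose baseline; curves fitted for decrease in interburst interval relative to DMSO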
In short: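 MEA recording of spontaneous network bursting in primary rat cortical cultures; mean interburst interval was compared before and after a 40-min compound exposure (0.03-40 uM) and expressed as percent change, relative to DMSO.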

[13] = CCTE_Shafer_MEA_acute_burst_percentage_std: CCTE's Neural Acute Assay for Standard Deviation of Burst Percentage, Shafer Lab (AID 2284018);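 further: fitted in the negative direction so actives lower burst percentage SD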
In short: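 Rat primary cortical neurons on 48-well MEAs, DIV 13 or 15, 37 C. 40-min baseline then 40-min recording with compound (0.03-40 uM); well-level SD of per-electrode burst spike percentage, expressed as percent change from baseline.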

[14] = CCTE_Shafer_MEA_acute_per_network_burst_spike_number_mean: CCTE's Neural Acute Assay for Average Number of Spikes in a Network Burst, Shafer Lab (AID 2284019);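 on AC50: curve fitted for loss of signal so actives reduce spikes per network burst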
In short: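 Rat primary cortical neurons on 48-well MEA at DIV 13 or 15, 37 C; compounds 0.03-40 uM, at least three wells each. 40-min baseline then 40-min exposure recording; percent change in mean spikes per network burst.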

[15] = CCTE_Shafer_MEA_acute_per_network_burst_spike_number_std: CCTE's Neural Acute Assay for Standard Deviation of Number of Spikes in a Network Burst, Shafer Lab (AID 2284020);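 further: fitted for decrease in spike-number SD versus DMSO so actives lower it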
In short: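 Rat primary cortical neurons on 48-well MEA (16 electrodes/well), treated DIV 13 or 15 at 0.03-40 uM, ≥3 wells per compound. 40 min recordings at 37 C before and after dosing; value is percent change in network-burst spike-number SD, negative direction vs DMSO.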

[16] = CCTE_Shafer_MEA_acute_per_network_burst_electrodes_number_mean: CCTE's Neural Acute Assay for Mean Number of Electrodes in a Network Burst, Shafer Lab (AID 2284021);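 further: curves fitted for decreases only so hits reduce electrodes per burst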
In short: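 Rat primary cortical neurons on 48-well MEAs, DIV 13 or 15, were treated at 0.03-40 uM. Spikes were detected at 8x rms noise and recorded at 37 C. The mean electrodes per network burst in a 40 min exposure recording was expressed as percent change from a 40 min baseline.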

[17] = CCTE_Shafer_MEA_acute_network_burst_percentage: CCTE's Neural Acute Assay for Percentage of Network Bursts, Shafer Lab (AID 2284022);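 further: curves fitted for loss so actives lower network burst percentage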
In short: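 Rat primary cortical neuron networks on 48-well MEA plates, DIV 13 or 15, treated acutely with compound (0.03-40 uM, at least three wells). Percent of spikes within network bursts compared between 40-min recordings before and during exposure at 37 C, expressed as percent change.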

[18] = CCTE_Shafer_MEA_acute_cross_correlation_area: CCTE's Neural Acute Assay for Area of Cross Correlation, Shafer Lab (AID 2284024);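 further: curves fitted for loss of cross-correlation area so actives lower synchrony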
In short: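 Rat primary cortical neurons on 48-well MEA, DIV 13 or 15; compounds 0.03-40 uM. Baseline and post-exposure 40 min recordings at 37 C; percent change in area under pooled inter-electrode cross-correlation near zero lag, relative to DMSO.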

[19] = system: DIO1 (gene 1733); assay: CCTE_GLTED_hDIO1: CCTE's human Deiodinase 1 (DIO1) Inhibition Assay, Great Lakes Toxicology and Ecology Division (GLTED) Lab (AID 2283987; active means hit-call score of the fitted dose curve at least 0.9, where 1 is the maximum;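 further: isolated human DIO1 enzyme in a cell-free setup rather than cells; enzyme activity read as free iodide liberated from substrate via Sandell-Kolthoff colorimetry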)
In short: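 Cell-free human DIO1 enzyme incubated 3 h with test chemical; iodide freed from substrate then measured by Sandell-Kolthoff absorbance. Run in triplicate; loss of signal relative to DMSO taken as inhibition.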

[20] = CCTE_Harrill_HTTr_Apoptosis_PRF_DMEM_24hr: (Pilot) CCTE's 24-hour Apoptosis Assessment for the High-Throughput Transcriptomics (HTTr) Platform, in MCF-7 cells cultured in phenol red-free DMEM + 10% charcoal-stripped fetal bovine serum, Harrill Lab (AID 2283986)
In short: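 MCF-7 cells in phenol red-free DMEM with 10% charcoal-stripped FBS, exposed 24 h across an eight-point dilution series. Caspase-3/7 activation imaged with CellEvent Green by high content imaging; bidirectional fitting against DMSO.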

Measured: AC50

Chain of Nucleoli Translocation, AR (gene 367) (P10275 whole entry, looked up): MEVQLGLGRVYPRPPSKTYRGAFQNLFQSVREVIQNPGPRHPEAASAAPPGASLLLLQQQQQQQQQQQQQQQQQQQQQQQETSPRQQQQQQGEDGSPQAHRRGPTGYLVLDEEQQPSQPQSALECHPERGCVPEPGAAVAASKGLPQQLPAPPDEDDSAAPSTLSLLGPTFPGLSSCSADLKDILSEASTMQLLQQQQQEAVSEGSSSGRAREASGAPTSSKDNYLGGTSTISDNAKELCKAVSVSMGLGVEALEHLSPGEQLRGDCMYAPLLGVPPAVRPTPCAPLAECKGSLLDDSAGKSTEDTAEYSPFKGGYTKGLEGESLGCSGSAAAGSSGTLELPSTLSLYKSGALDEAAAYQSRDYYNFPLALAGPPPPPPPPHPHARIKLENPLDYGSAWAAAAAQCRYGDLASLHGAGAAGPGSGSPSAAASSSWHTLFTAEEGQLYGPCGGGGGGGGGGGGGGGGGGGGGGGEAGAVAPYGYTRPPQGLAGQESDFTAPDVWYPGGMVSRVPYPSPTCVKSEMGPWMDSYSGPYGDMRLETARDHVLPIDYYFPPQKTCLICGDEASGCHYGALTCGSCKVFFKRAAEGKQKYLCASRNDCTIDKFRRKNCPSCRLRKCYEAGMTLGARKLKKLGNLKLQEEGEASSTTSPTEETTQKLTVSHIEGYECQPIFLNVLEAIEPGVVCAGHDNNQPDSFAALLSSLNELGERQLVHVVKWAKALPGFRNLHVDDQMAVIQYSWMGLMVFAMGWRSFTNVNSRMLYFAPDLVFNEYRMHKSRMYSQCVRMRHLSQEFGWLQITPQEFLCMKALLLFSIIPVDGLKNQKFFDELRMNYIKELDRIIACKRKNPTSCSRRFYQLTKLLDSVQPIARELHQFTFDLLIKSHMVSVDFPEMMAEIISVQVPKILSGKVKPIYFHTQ
Chain of Ratio of Nucleoli Translocation and Cytoplasm, AR (gene 367) (P10275 whole entry, looked up): as above

COc1cc([N+](=O)[O-])ccc1N
inactive: [1] | [2] | [3]

O=C(NCc1ncc(C(F)(F)F)cc1Cl)c1c(Cl)cccc1Cl
inactive: [1] | [4] | [2] | [3] | [5] | [6]

O=C(CCCN1CCC(O)(c2ccc(Cl)cc2)CC1)c1ccc(F)cc1
active: [7] 1.78 µM | [14] 0.451 µM
not listed: [1] | [2] | [3] | [4] | [19] | [20]
inactive: all other assays above

Nc1ccc(O)c(C(=O)O)c1
inactive: [5] | [6]

Cc1cc(C(=C2C=CC(=Nc3ccc(S(=O)(=O)O)cc3)C=C2)c2ccc(Nc3ccc(S(=O)(=O)O)cc3)cc2)cc(S(=O)(=O)O)c1N
inactive: [1] | [2] | [3]

O=C(O)C(F)(F)OC(F)(F)C(F)(F)OC(F)(F)C(F)(F)OC(F)(F)C(F)(F)C(F)(F)C(F)(F)F
active: [19] 24.6 µM

CCCCCCCCCCCCOC(=O)c1cc(O)c(O)c(O)c1
active: [19] 53.4 µM
inactive: [5] | [6] | [8]

CCCCCCC(C)(C)C(=O)O
inactive: [1] | [4] | [2] | [3]

CCCCC=O
active: [17] 32.7 µM
not listed: [1] | [2] | [3] | [4] | [19] | [20]
inactive: all other assays above

Oc1ccc(Cc2ccccc2O)cc1
active: [7] 0.000868 µM | [9] 0.0236 µM | [18] 0.00812 µM
inactive: [10] | [11] | [12] | [13] | [14] | [15] | [16] | [17]

CC(=O)Nc1ccc(O)cc1
not listed: [2] | [3] | [4] | [12] | [19] | [20]
inactive: all other assays above

CCCCc1oc2ccccc2c1C(=O)c1cc(I)c(OCCN(CC)CC)c(I)c1
active: [20] 74.5 µM | [7] 8.87 µM
not listed: [1] | [2] | [3] | [4] | [19]
inactive: all other assays above

OCC(CO)(CBr)CBr
not listed: [1] | [2] | [3] | [4] | [19] | [20]
inactive: all other assays above

CN(C)CCOC(c1ccccc1)c1ccccc1
active: [7] 4.98 µM | [9] 3.11 µM | [12] 7.21 µM | [16] 1.25 µM | [17] 7.74 µM
not listed: [2] | [8] | [19] | [20]
inactive: all other assays above

CCCCCc1ccc(O)cc1
inactive: [3]
active: [1] 31.9 µM | [4] 39.1 µM | [2] 86.1 µM

NC(=NCCCCCCN=C(N)/N=C(\N)Nc1ccc(Cl)cc1)/N=C(\N)Nc1ccc(Cl)cc1
active: [19] 21.3 µM | [1] 16.5 µM | [2] 11.6 µM | [5] 70 µM
inactive: [4] | [3] | [6]

Cc1ccc(N=Nc2c(O)ccc3ccccc23)c(C)c1
inactive: [5] | [6]

CCCCCCc1ccc(N)cc1
active: [3] 78.4 µM
inactive: [1] | [4] | [2]

c1cc2cccc3c4cccc5cccc(c(c1)c23)c54
inactive: [5] | [6]

N=C(N)c1ccc(OCCCCCOc2ccc(C(=N)N)cc2)cc1
active: [13] 31.8 µM | [16] 2.5 µM
not listed: [1] | [2] | [3] | [4] | [19] | [20]
inactive: all other assays above

COc1cc(OC)nc(NC(=O)NS(=O)(=O)Nc2ccccc2C(=O)N(C)C)n1
inactive: [5] | [6]

CCC(C)c1ccccc1O (stereo unspecified)
active: [7] 2.06 µM | [9] 2.44 µM | [17] 5 µM
not listed: [1] | [2] | [3] | [4] | [19] | [20]
inactive: all other assays above

CC(O)COc1ccccc1 (stereo unspecified)
inactive: [1] | [4] | [2] | [3] | [5] | [6] | [8]

CC(C)[C@@H]1CC[C@@H](C)C[C@H]1O
inactive: [1] | [4] | [5] | [6]

CC1COCc2cc3c(cc21)C(C)(C)C(C)C3(C)C (stereo unspecified)
inactive: [2] | [5] | [6] | [8]
active: [1] 9.92 µM
